Data reported in the supplement of paper PMC8269313.
Counter-ions that a name gives are not always drawn.

Test system: 4T1
Experiment: % inhibition of 4T1 cell number vs DMSO control; higher = stronger growth inhibition
Conditions: 1 µM, 3 days
Outline: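 In 96-well imaging plates whose edge wells went unused, 3000 4T1-H2B-GFP mouse breast cancer cells per well were seeded in 2% FBS medium onto plastic, denuded lung matrix, mCAF1 fibroblast-derived matrix, Matrigel (15 μg/mL) or 0.2% gelatin. Sixteen hours on, kinase inhibitors went in at 1 μM final for 3 days before formalin fixation, DAPI staining and imaging on an INCell Analyzer 2200. Counting of GFP-positive nuclei gave cell numbers, from which percent inhibition relative to control was derived.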

[1] = substrate: lung fibroblast-derived matrix
[2] = substrate: mCAF1 fibroblast-derived matrix

Row | Structure (SMILES) | % inhibition of 4T1 cell number (substrate: Matrigel) | % inhibition of 4T1 cell number (substrate: gelatin) | % inhibition of 4T1 cell number [1] | % inhibition of 4T1 cell number [2] | % inhibition of 4T1 cell number (substrate: plastic)
1 | CNc1cc2c(Nc3cccc(Br)c3)ncnc2cn1 | -6.51% | -93.8% | 25.4% | 6.09% | -25.5%
2 | c1ccc(-c2cnc(Nc3ccc(OCCN4CCCC4)cc3)s2)cc1 [Flt-3 Inhibitor III] | 95.2% | 88.5% | 5.06% | 65.3% | 72.6%
3 | O=S(=O)(NCCNC/C=C/c1ccc(Br)cc1)c1cccc2cnccc12 [H-89, Dihydrochloride] | -2.21% | 25.6% | -2.1% | 36% | -37.5%
4 | O=[N+]([O-])c1ccc(-c2nc(-c3ccc(F)cc3)c(-c3ccncc3)[nH]2)cc1 | -4.18% | 12% | -11.4% | 26.1% | -60.5%
5 | CC[C@@H](CO)Nc1nc(NCc2ccc(-c3ccccn3)cc2)c2ncn(C(C)C)c2n1 [CR8, (S)-Isomer] | 99.4% | 98.9% | 60.2% | 95.8% | 96.5%
6 | O=C1C(=Cc2ccc(O)cc2)C2=Nc3ccccc3C2=C1C1=C2C(=Nc3ccccc32)C(=Cc2ccc(O)cc2)C1=O [Scytonemin, Lyngbya sp.] | 46.6% | 52.5% | 65.9% | 26.2% | 39.5%
7 | COc1ccc2c(c1)c(C1=C(c3c[nH]c4ccccc34)C(=O)NC1=O)cn2CCCN(C)C | -19.1% | -76.7% | -27.2% | 11.8% | -63.4%
8 | Cc1nc(-c2ccccc2)c(-c2ccncc2)o1 | 36.5% | 13.3% | 14.6% | -10.1% | 5.64%
9 | COc1ccc(CNC(=O)Nc2ncc([N+](=O)[O-])s2)cc1 [GSK-3b Inhibitor VIII] | -53.9% | 19.6% | 27.8% | 24.4% | -62.1%
10 | O=C(c1ccc(Nc2nccc(-c3cc4ccccc4s3)n2)cc1)N1CCC(N2CCCC2)CC1 [IKK Inhibitor VII] | 81.6% | 55.4% | -10% | 52.9% | -20.6%
11 | O=C(Nc1cc(C(F)(F)F)cc(C(F)(F)F)c1)c1cc(Cl)ccc1O [IKK-2 Inhibitor V] | 91.1% | 90.6% | 80.7% | 82.9% | 94.5%
12 | c1ccc(-c2n[nH]c3c2oc2ccccc23)cc1 | -3.87% | -77.4% | -1.95% | -3.97% | -64.2%
13 | Nc1[nH]nc2nnc(-c3c(-c4ccccc4)nn4ccccc34)cc12 | -37.8% | -5.47% | -14.3% | 1.41% | -58.3%
14 | CCC(=O)Nc1ccc2ncnc(Nc3cccc(Br)c3)c2c1 | -8.72% | -108% | -2.26% | -19.4% | -59.2%
15 | COc1cc2ncnc(Nc3ccc(O)c(Br)c3)c2cc1OC [JAK3 Inhibitor II] | -13.3% | -52.6% | -6.47% | 25.3% | -53.6%
16 | O=c1[nH][nH]c2nnc(-c3c(-c4ccccc4)nn4ccccc34)cc12 [ERK Inhibitor II, Negative control] | -40.3% | -11.4% | -10% | 3.24% | -83.1%
17 | CCCOc1ccc(/C=C2/SC(=O)NC2=O)cc1 [PIM1/2 Kinase Inhibitor VI] | 16.2% | 22.9% | 2.3% | -16.9% | -1.33%
18 | c1cc(-c2cnn3cc(-c4ccc(OCCN5CCCCC5)cc4)cnc23)ccn1 [AMPK Inhibitor, Compound C] | 49.6% | 27.5% | 12.9% | 7.87% | 52.8%
19 | CCCCc1c(-c2ccc(O)cc2)[nH]c2nccnc12 [Aloisine A] | 53.4% | 38% | 1.62% | -3.45% | 48.1%
20 | O=C1NC(=O)C(c2cn(CCCO)c3ncccc23)=C1c1cnccn1 [GSK-3b Inhibitor XI] | 26.7% | 30.4% | 0.393% | 15.6% | 44.6%
21 | CCCCn1c2ccc(O)cc2c2c3c(c(-c4ccccc4Cl)cc21)C(=O)NC3=O [Wee1 Inhibitor II] | 52.6% | 63% | 15.6% | 4.43% | 57.9%
22 | CCCC(=O)Oc1ccc2[nH]c(C(=O)c3cc4ccccc4[nH]3)cc2c1 [PDGF Receptor Tyrosine Kinase Inhibitor II] | -18.7% | -112% | -6.16% | 1.3% | -70.2%
23 | CN(C)S(=O)(=O)c1ccc2c(c1)/C(=C/c1cc3c([nH]1)CCCC3)C(=O)N2 | -10.2% | 2.33% | -16.4% | -22.1% | -51.8%
24 | CN1C(=O)C(c2c[nH]c3ccccc23)=C(c2c[nH]c3ccccc23)C1=O [Bisindolylmaleimide V] | 82.1% | 67% | -9.51% | -40.4% | 50.7%
25 | CCCCc1c(-c2ccc(OC)cc2)[nH]c2nccnc12 [Aloisine, RP106] | 39.6% | 41.7% | -14.4% | -9.32% | 46.9%
26 | C[C@@H](N)C1CCC(C(=O)Nc2ccncc2)CC1 (stereo not given in full) | -13.2% | -4.77% | -5.27% | 9.93% | -47.5%
27 | COc1cc2ncnc(Nc3ccc(NC(=O)c4ccccc4)cc3)c2cc1OC [Aurora Kinase Inhibitor II] | 50.4% | 37.2% | -20.1% | -30.6% | 35.8%
